Assay outcomes as filed in PubChem BioAssay.
RGS4 inhibitor: blocks human RGS4-accelerated GTP hydrolysis. P49798. Transcreener GDP fluorescence polarization, RGS4-accelerated GTP hydrolysis. Potency, µM (highest dose often 114 µM), without a hit: at the top dose activity change, negative = inhibition, most hits filed as inhibitors. hit rate 0.039% among 390,000; further: nearly all actives have a fitted effect of over 75% in size
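MLSMR compounds (23 nl, pin-transferred) preincubated 10 min at room temperature with a 500nM (2x) first reagent, then RGS4 at 900nM (2x) plus Transcreener GDP mix added; fluorescence polarization (620/688 nm) read before and after 90 min at 30 °C.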
Eya2 inh: Eya2 (human) phosphatase inhibition; hit rate 0.006% among 330,000; Potency, µM (top dose mostly 76.9 µM), for the others: at the top dose activity, negative = inhibition, actives largely listed as inhibitors; recombinant Eya2, OMFP fluorescence dephosphorylation (OMFP is methylfluorescein phosphate); AID 488837
Target sequence (O00167 whole entry, looked up): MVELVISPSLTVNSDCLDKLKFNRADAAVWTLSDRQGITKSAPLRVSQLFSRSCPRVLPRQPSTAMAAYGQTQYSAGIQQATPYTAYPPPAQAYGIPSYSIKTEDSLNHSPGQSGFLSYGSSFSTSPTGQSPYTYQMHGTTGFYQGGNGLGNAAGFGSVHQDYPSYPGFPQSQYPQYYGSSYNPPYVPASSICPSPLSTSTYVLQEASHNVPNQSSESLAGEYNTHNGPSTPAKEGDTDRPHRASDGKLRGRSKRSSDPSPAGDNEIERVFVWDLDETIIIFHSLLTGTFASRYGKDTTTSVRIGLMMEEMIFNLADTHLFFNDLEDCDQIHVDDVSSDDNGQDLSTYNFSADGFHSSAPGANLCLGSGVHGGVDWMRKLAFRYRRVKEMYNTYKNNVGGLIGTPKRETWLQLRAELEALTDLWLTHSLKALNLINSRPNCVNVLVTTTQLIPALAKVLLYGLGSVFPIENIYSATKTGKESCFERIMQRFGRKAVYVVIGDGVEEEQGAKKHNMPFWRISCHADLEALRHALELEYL
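Eya2 (0.2 uM) preincubated 10 min at ambient with compound, then OMFP substrate added at 50 uM; 10 min reaction in 50 mM HEPES pH 7.5, 50 mM NaCl, 5 uM MgCl2, 0.05% BSA, 1 mM DTT. Fluorescence read at Ex 485/Em 525 nm.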
TrxR1 substrate: rat thioredoxin reductase 1 substrate activity; O89049; purified TrxR1 substrate turnover, NADPH consumption readout; Potency, µM (top dose mostly 114 µM), for inactives: top-dose activity change, negative = substrate turnover; hit rate 0.01% among 390,000; further: nearly all actives have a fitted effect of over 50% in size
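Rat TrxR1, dispensed at 90 nM, was prereduced with 400 uM NADPH (final) for 5 min at ~22 deg C, then incubated with compound 15 min before 400 uM selenite. A first-read NADPH fluorescence drop versus no-compound background flagged substrates.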
rTrxR1 inhibitor: rat TrxR1 inhibition; Potency, µM (titrated, usually from 114 µM), inactives show top-dose activity change, negative = inhibition, most hits filed as inhibitors; recombinant rTrxR1, NADPH fluorescence consumption, selenite substrate; O89049; hit rate 1% among 390,000; further: nearly all actives have a fitted effect of over 65% in size
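Rat TrxR1 (90 nM in the dispensed reagent) was pre-reduced with 400 uM NADPH for 5 min at room temperature, then incubated with compound for 15 min. After 400 uM selenite was added, NADPH fluorescence (Ex 340/Em 450 nm) was followed for 8 min.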
mIDH1 inhibitor: human IDH1 R132H inhibition; O75874; IDH1-R132H enzyme, NADPH consumption, diaphorase/resazurin fluorescence; Potency, µM (top dose mostly 76.6 µM), for the others: top-dose activity change, negative = inhibition, usual class: inhibitors; hit rate 0.093% among 390,000; further: nearly all actives have a fitted effect of over 65% in size
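IDH1-R132H (0.5 ug/mL dispensed) in pH 7.5 Tris buffer was preincubated 30 min with compound, then given a substrate mix of 0.016 mM NADPH and 2 mM alpha-KG for 80 min at room temperature; remaining NADPH was read by diaphorase/resazurin fluorescence.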
The depositor's hits bear a star; ? = inconclusive; . = no result shown; ! = not active in a repeat; [ ] = dose if it differs, or a comment. In the library only some 1.1% were active in any assay of this set; here they are far more common. The call rests on the fitted dose curve; in most records, active means well fitted curve in the direction sought with a large enough effect; inconclusive means small, poorly fitted or top-dose-only effect, or another doubt; inactive means no such curve, though single readings can be large; an effect the other way counts as inactive or inconclusive. On the % scale 0 is the no-effect control and ±100 the full control effect; potency means the concentration at half of the fitted maximal effect.

SMILES	RGS4 inhibitor	Eya2 inh	TrxR1 substrate	rTrxR1 inhibitor	mIDH1 inhibitor
O=C(Cn1nc(-c2ccco2)ccc1=O)Nc1ccc(Br)cc1	?	-8%	20%	40µM*	0%
C[C@@H](N)C(=O)O	21µM*!	.	.	.	.
CC(C)[C@]1(c2ccccc2)ON(c2ccccc2C(F)(F)F)C1=O	.	-22%	.	.	.
CCc1ccc(-n2c(=O)c3sc4ccccc4c3n(CC(=O)NC3CCCCC3)c2=O)cc1	9%	.	22%	18%	16%
CCOc1ccc(-c2nnc(SCC(=O)Nc3cccc(Cl)c3C)o2)cc1	3%	.	-7%	5%	.
Cc1ccc(C)c(NC(=O)CSc2nnc(C)n3c2cc2occc23)c1	-11%	.	1%	7%	3%
O=C1CC(c2ccccc2)Sc2nc3ccccc3n21 (stereo unspecified)	-26%	14%	-14%[57.1 µM]	27%[57.1 µM]	4%
CCN1CCN(C(c2ccccc2Cl)c2c(O)cc(C)n(CCOC)c2=O)CC1 (stereo unspecified)	-3%	.	-2%[57.1 µM]	10µM*	0%
Cc1cccc(-c2ccc3[nH]c4c(c3c2)CCN2C[C@@H]([C@H](C)O)[C@@H](N(C)C(=O)Nc3ccc(F)cc3)C[C@@H]42)c1	.	.	.	.	-7%
CN(C)CCN(C(=O)CCS(=O)(=O)c1ccccc1)c1nc2cc3c(cc2s1)OCO3	-27%	5%	-7%	-29%	1%
O=P(NC1CCCCC1)(c1ccccc1)c1ccccc1	-5%	.	-1%[2.29 µM]	7%[57.1 µM]	1%
CC(=O)Nc1ccc(NCc2ccc(C)s2)cc1	-8%	0%	5%[57.1 µM]	-5%	3%
O=c1oc2ccccc2c(Cl)c1CN1CCCCC1	-14%	1%	6%	3.2µM*	-5%
Cc1ccc(-c2nc(CS(=O)CC(=O)NC3CCC(C)CC3)c(C)o2)cc1 (stereo unspecified)	1%	2%	22%[57.1 µM]	16µM*	1%
C=CCNc1oc(-c2cccc(Cl)c2)nc1C#N	-9%	6%	-12%	-34%	.
Cc1ccc(-c2nc3cnccn3c2Nc2ccccc2)o1	-105%	-9%	13%	40µM*	-8%
O=C1CN(C(=O)COC(=O)/C=C/c2ccco2)c2ccccc2N1	-9%	2%	4%[57.1 µM]	-23%	-5%
COc1ccc([C@H]2CC(=O)C=C(c3ccc4c(c3)OCO4)C2)cc1	7%	-1%	7%[57.1 µM]	27%[57.1 µM]	-1%
C/C=C\C=C/C(=O)Nc1cccc(C2=NOC3(C2)C[C@@H](C(N)=O)N(C(=O)CCCCC)C3)c1 (stereo partly specified)	?	8%	4%	14µM*	-3%
O=C1OC(c2cccs2)=N/C1=C/c1ccc(-c2cccc(C(=O)O)c2)o1	-10%	13%	-17%	35µM*	5%
COc1cc(/C=C2/C(=O)c3cccc([N+](=O)[O-])c3C2=O)c(Br)cc1O	?	0%	-16%	28µM*	3%
Nc1cc(N)cc(N)c1	.	.	25µM*	40µM*	.
NS(=O)(=O)c1ccc(NC2=CC(c3ccc([N+](=O)[O-])cc3)N(c3ccc(S(N)(=O)=O)cc3)C2=O)cc1 (stereo unspecified)	-27%	?	-7%	50µM*	-1%
O=[N+]([O-])c1ccc(C2Nc3cccc4cccc(c34)N2)cc1	?	-1%	-7%	35µM*	7%
COCCN(CCOC)Cc1c(O)ccc2c1O/C(=C\c1ccc(C)o1)C2=O	-29%	?	?	50µM*	-10%
SMILES	RGS4 inhibitor	Eya2 inh	TrxR1 substrate	rTrxR1 inhibitor	mIDH1 inhibitor
O=S(=O)(c1ccc(N=C2NN=C(c3cc(F)ccc3F)CS2)cc1)N1CCOCC1	?	1%	-1%[57.1 µM]	11%[57.1 µM]	26µM*
CCCNC(=O)Nc1ccc(C(F)(F)F)cc1	6%[11.4 µM]	-7%	-16%	-14%	0%
Cc1ccc(-c2cc(NC(=O)CCl)n(-c3ccccc3)n2)cc1	?	3%	2%	35µM*	5%
COc1ccc(Cc2nc3ccc(C(=O)N(C)C(C)c4nccs4)cc3o2)cc1 (stereo unspecified)	-31%	-6%	-3%	10%	0%
CCCCC/C=C\C/C=C\C/C=C\CC1OC1CCCC(=O)O (stereo unspecified)	38µM*	.	.	.	.
COc1ccc(CC(=O)N2CCN(c3ccccc3OC)CC2)cc1	-15%[56.9 µM]	10%	-7%	-8%	-14%
CCOC(=O)c1sc2nc(-c3ccco3)c3c(c2c1N)CC(C)(C)OC3	?	3%	-6%	7.9µM*	8%
O=C(CCN1C(=O)/C(=C\c2ccco2)SC1=S)Nc1ccc(C(=O)O)c(O)c1	?	2%	-5%	40µM*	7%
Cc1cc2nc(-c3ccc(SCC(=O)N4CCN(C(=O)c5ccco5)CC4)nc3)[nH]c2cc1C	?	9%	43%	13µM*	8%
O=C(/C=C/c1ccco1)NCCc1ccccc1	0%	-3%	-4%	?	-3%
CCOc1cc(/C=C2\N=C(C)OC2=O)cc(Br)c1OCC(=O)OC	16%	?	11%[57.1 µM]	?	7%
CCc1ccc(C(=O)Cn2ncc(Cl)c(Cl)c2=O)cc1	-5%	-41%	6%	-30%	5%
COC(=O)C1Cc2ccccc2CN1C(=O)CCl (stereo unspecified)	16%	5%	7%[57.1 µM]	14µM*	21%
COc1ccc(OC)c(NC(=O)N2CC3CCCN3c3ccccc32)c1 (stereo unspecified)	-11%	.	3%[57.1 µM]	16%[57.1 µM]	4%
COc1ccc(NC(=O)c2c(N)no[n+]2[O-])cc1	7%	21%	-3%	25%[57.1 µM]	3%
CC(C)N(CCC(=O)c1ccc2ccccc2c1)Cc1ccccc1	0.67µM*	5%	25%[57.1 µM]	3.2µM*	4%
CC1=C(C)/C(=N/OC(=O)c2cccc([N+](=O)[O-])c2)C=CC1=O	-7%	-18%	-6%	8.9µM*	9%
O=C(On1c(-c2ccccc2)nc2ccccc2c1=O)c1ccco1	-7%	.	9%	5µM*	1%
CCc1cc(C(=O)NCCN(C)C)cs1	-18%	4%	6%[57.1 µM]	4%	-5%
CCOC(=O)Cc1csc(NC(=O)NC2(C(F)(F)F)Oc3cc(Cl)c(Cl)cc3O2)n1	-2%	5%	12%[57.1 µM]	?	5%
Cc1c(C(=O)NCCN2CCOC2=O)oc2c(F)cccc12	25%	7%	0%	11%	-8%
COc1cc2c(-c3cc(F)cc(F)c3)c(-c3ccsc3)oc(=O)c2cc1OC	-12%	12%	14%	9%	-4%
COc1cccc(C(c2c(O)cc(C)n(Cc3ccco3)c2=O)N2CCC(C)CC2)c1 (stereo unspecified)	-15%	.	1%[57.1 µM]	-13%[57.1 µM]	15%
CCOc1ccc(NC(=O)c2nc(S(=O)(=O)Cc3ccccc3)ncc2Cl)cc1	.	.	-3%	2.2µM*	.
